Results published in article PMC7862700, “An all-to-all approach to the identification of sequence-specific readers for epigenetic DNA modifications on cytosine”.

How the values were obtained:
Assay in all cases: DAPPL (digital affinity profiling via proximity ligation, sequencing); 10 mM Tris-HCl pH 7.5, 50 mM NaCl, 1 mM DTT, 4% glycerol, room temperature, 30 min; GST-TFs on glutathione beads, 16-mer random dsDNA library, 0.1% formaldehyde crosslink after washing; high values mean tight binding
Details in all cases: protein: recombinant; tags: N-terminal GST; dsDNA, one strand shown
[1] = target: T1, ERF (Homo sapiens, UniProt P50548 1-548)
T1 sequence: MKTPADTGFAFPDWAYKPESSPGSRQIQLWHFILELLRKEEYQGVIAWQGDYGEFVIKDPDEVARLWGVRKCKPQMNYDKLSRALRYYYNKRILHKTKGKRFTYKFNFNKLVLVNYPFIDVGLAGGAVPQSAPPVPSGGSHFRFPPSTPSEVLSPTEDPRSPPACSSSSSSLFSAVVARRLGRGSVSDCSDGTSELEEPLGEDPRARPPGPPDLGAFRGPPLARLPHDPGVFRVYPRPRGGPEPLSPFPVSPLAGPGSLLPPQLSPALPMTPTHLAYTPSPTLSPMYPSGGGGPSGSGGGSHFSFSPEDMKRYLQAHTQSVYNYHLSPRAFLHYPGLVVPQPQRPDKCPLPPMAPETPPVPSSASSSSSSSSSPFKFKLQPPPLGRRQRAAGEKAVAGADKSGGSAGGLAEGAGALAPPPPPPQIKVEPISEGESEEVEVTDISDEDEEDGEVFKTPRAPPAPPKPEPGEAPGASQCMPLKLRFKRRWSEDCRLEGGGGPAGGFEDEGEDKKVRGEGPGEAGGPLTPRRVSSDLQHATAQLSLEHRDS
How it was run: (§1)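 Each value of binding signal is a hexamer's read frequency for a factor divided by the same hexamer's frequency in the tag-only sample. Barcoded, bead-captured GST fusions of human transcription factors made in yeast were pooled with that sample and incubated with 200 nmole of a random double-stranded 16-mer DNA library in Tris/NaCl/DTT/glycerol buffer at room temperature for 30 min. Washing, 0.1% formaldehyde crosslinking, proximity ligation, PCR and Illumina NextSeq500 sequencing followed.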

[2] = target: T2, ETV3L (Homo sapiens, UniProt Q6ZN32 1-361)
T2 sequence: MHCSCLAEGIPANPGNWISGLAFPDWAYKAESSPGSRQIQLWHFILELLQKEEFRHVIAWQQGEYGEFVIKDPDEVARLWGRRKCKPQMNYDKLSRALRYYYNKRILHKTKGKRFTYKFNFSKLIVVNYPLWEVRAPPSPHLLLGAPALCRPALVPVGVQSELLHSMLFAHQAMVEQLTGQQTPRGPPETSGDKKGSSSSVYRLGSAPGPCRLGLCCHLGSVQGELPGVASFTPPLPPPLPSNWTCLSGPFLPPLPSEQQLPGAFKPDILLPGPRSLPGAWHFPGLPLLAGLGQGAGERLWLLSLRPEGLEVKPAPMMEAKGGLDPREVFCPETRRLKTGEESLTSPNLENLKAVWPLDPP
How it was run: as §1

[3] = target: T3, ETS2 (Homo sapiens, UniProt P15036 1-469)
T3 sequence: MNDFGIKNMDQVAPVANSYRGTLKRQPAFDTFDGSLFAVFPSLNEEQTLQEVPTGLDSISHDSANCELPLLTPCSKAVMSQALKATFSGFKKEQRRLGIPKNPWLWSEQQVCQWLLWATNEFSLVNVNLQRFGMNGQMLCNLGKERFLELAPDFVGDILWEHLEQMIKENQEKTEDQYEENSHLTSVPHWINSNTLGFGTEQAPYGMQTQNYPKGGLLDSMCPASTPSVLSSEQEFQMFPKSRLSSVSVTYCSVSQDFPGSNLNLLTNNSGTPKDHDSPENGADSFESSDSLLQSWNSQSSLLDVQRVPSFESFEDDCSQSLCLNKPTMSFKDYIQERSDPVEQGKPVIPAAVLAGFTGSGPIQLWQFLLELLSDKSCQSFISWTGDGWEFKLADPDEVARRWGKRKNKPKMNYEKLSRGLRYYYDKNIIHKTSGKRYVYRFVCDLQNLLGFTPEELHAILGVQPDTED
How it was run: as §1

[4] = target: T4, SPDEF (Homo sapiens, UniProt O95238 1-335)
T4 sequence: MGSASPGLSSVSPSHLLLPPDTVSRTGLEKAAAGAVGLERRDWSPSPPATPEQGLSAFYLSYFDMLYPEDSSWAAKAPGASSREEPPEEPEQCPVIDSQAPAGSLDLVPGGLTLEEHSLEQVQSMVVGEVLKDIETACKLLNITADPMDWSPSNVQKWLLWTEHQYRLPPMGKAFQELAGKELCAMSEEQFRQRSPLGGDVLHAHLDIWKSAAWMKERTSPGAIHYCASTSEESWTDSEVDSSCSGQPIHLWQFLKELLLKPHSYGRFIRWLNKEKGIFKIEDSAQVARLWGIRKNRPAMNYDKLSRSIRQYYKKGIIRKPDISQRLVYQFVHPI
How it was run: as §1

[5] = target: T5, ETV7 (Homo sapiens, UniProt Q9Y603 1-341)
T5 sequence: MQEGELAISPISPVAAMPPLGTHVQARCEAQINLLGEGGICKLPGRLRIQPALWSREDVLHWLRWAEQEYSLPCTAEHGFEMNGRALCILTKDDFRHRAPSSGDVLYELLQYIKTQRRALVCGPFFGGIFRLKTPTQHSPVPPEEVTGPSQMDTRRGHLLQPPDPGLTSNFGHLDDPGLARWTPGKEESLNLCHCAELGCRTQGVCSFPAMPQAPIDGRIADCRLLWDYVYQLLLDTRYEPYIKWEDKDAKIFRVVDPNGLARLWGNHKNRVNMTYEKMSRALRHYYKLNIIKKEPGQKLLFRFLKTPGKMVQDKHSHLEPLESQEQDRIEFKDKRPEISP
How it was run: as §1

[6] = target: T6, ELF5 (Homo sapiens, UniProt Q9UKW6-2 1-255)
T6 sequence: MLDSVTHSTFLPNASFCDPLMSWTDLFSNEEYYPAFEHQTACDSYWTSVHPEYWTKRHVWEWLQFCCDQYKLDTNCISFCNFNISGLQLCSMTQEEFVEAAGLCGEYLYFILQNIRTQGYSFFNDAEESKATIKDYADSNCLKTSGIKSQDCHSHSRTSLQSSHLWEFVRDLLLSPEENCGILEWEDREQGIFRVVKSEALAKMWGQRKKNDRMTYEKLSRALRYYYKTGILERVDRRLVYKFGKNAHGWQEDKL
How it was run: as §1

[7] = target: T7, ETV3 (Homo sapiens, UniProt P41162-2 1-143)
T7 sequence: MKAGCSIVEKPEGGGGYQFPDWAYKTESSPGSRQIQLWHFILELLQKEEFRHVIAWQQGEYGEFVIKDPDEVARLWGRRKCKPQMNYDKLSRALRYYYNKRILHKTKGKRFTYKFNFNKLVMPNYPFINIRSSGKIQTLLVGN
How it was run: as §1

[8] = target: ETV6 (Homo sapiens, UniProt P41212 1-452)
How it was run: as §1

Chain of ETV6 (P41212 whole entry): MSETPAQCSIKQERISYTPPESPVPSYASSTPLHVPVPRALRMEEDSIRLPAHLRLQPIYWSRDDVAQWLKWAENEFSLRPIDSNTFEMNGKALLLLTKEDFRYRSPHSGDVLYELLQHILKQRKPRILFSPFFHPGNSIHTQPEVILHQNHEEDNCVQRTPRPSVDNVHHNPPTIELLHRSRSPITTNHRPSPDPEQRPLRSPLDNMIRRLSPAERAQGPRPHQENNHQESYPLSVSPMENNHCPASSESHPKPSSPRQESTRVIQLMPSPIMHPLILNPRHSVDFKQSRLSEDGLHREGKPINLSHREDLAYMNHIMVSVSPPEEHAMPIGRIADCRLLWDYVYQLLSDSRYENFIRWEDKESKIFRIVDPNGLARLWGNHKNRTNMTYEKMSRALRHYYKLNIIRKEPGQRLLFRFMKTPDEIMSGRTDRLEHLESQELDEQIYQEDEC

Sequence | binding signal [1] | binding signal [2] | binding signal [3] | binding signal [4] | binding signal [5] | binding signal [6] | binding signal [7] | binding signal [8]
ATGCGA | 1.16 fold enrichment (6-mer frequency, TF over GST control) | 1.24 fold enrichment (6-mer frequency, TF over GST control) | 1.19 fold enrichment (6-mer frequency, TF over GST control) | 1.18 fold enrichment (6-mer frequency, TF over GST control) | 1.28 fold enrichment (6-mer frequency, TF over GST control) | 1.16 fold enrichment (6-mer frequency, TF over GST control) | 1.32 fold enrichment (6-mer frequency, TF over GST control) | 1.23 fold enrichment (6-mer frequency, TF over GST control)
ATTTCG | 1.2 fold enrichment (6-mer frequency, TF over GST control) | 1.31 fold enrichment (6-mer frequency, TF over GST control) | 1.3 fold enrichment (6-mer frequency, TF over GST control) | 1.27 fold enrichment (6-mer frequency, TF over GST control) | 1.26 fold enrichment (6-mer frequency, TF over GST control) | 1.27 fold enrichment (6-mer frequency, TF over GST control) | 1.27 fold enrichment (6-mer frequency, TF over GST control) | 1.35 fold enrichment (6-mer frequency, TF over GST control)
CGTTTC | 1.74 fold enrichment (6-mer frequency, TF over GST control) | 1.64 fold enrichment (6-mer frequency, TF over GST control) | 1.74 fold enrichment (6-mer frequency, TF over GST control) | 1.75 fold enrichment (6-mer frequency, TF over GST control) | 1.98 fold enrichment (6-mer frequency, TF over GST control) | 2.04 fold enrichment (6-mer frequency, TF over GST control) | 1.83 fold enrichment (6-mer frequency, TF over GST control) | 1.95 fold enrichment (6-mer frequency, TF over GST control)
AGTATT | 1.3 fold enrichment (6-mer frequency, TF over GST control) | 1.22 fold enrichment (6-mer frequency, TF over GST control) | 1.17 fold enrichment (6-mer frequency, TF over GST control) | 1.05 fold enrichment (6-mer frequency, TF over GST control) | 1.3 fold enrichment (6-mer frequency, TF over GST control) | 1.27 fold enrichment (6-mer frequency, TF over GST control) | 1.19 fold enrichment (6-mer frequency, TF over GST control) | 1.32 fold enrichment (6-mer frequency, TF over GST control)
TTCCGG | 4.81 fold enrichment (6-mer frequency, TF over GST control) | 5.36 fold enrichment (6-mer frequency, TF over GST control) | 6 fold enrichment (6-mer frequency, TF over GST control) | 6.57 fold enrichment (6-mer frequency, TF over GST control) | 5.39 fold enrichment (6-mer frequency, TF over GST control) | 8.59 fold enrichment (6-mer frequency, TF over GST control) | 6.28 fold enrichment (6-mer frequency, TF over GST control) | 6.93 fold enrichment (6-mer frequency, TF over GST control)
TTTACT | 1.3 fold enrichment (6-mer frequency, TF over GST control) | 1.42 fold enrichment (6-mer frequency, TF over GST control) | 1.44 fold enrichment (6-mer frequency, TF over GST control) | 1.44 fold enrichment (6-mer frequency, TF over GST control) | 1.57 fold enrichment (6-mer frequency, TF over GST control) | 1.36 fold enrichment (6-mer frequency, TF over GST control) | 1.53 fold enrichment (6-mer frequency, TF over GST control) | 1.44 fold enrichment (6-mer frequency, TF over GST control)
ACTAAT | 1.27 fold enrichment (6-mer frequency, TF over GST control) | 1.24 fold enrichment (6-mer frequency, TF over GST control) | 1.28 fold enrichment (6-mer frequency, TF over GST control) | 1.21 fold enrichment (6-mer frequency, TF over GST control) | 1.45 fold enrichment (6-mer frequency, TF over GST control) | 1.27 fold enrichment (6-mer frequency, TF over GST control) | 1.12 fold enrichment (6-mer frequency, TF over GST control) | 1.31 fold enrichment (6-mer frequency, TF over GST control)
AATCTA | 1.25 fold enrichment (6-mer frequency, TF over GST control) | 1.08 fold enrichment (6-mer frequency, TF over GST control) | 1.16 fold enrichment (6-mer frequency, TF over GST control) | 1.02 fold enrichment (6-mer frequency, TF over GST control) | 1.13 fold enrichment (6-mer frequency, TF over GST control) | 1.1 fold enrichment (6-mer frequency, TF over GST control) | 1.05 fold enrichment (6-mer frequency, TF over GST control) | 1.09 fold enrichment (6-mer frequency, TF over GST control)
TTCGAC | 1.43 fold enrichment (6-mer frequency, TF over GST control) | 1.39 fold enrichment (6-mer frequency, TF over GST control) | 1.42 fold enrichment (6-mer frequency, TF over GST control) | 1.36 fold enrichment (6-mer frequency, TF over GST control) | 1.37 fold enrichment (6-mer frequency, TF over GST control) | 1.36 fold enrichment (6-mer frequency, TF over GST control) | 1.45 fold enrichment (6-mer frequency, TF over GST control) | 1.3 fold enrichment (6-mer frequency, TF over GST control)
TCTTAT | 1.24 fold enrichment (6-mer frequency, TF over GST control) | 1.29 fold enrichment (6-mer frequency, TF over GST control) | 1.31 fold enrichment (6-mer frequency, TF over GST control) | 1.24 fold enrichment (6-mer frequency, TF over GST control) | 1.25 fold enrichment (6-mer frequency, TF over GST control) | 1.29 fold enrichment (6-mer frequency, TF over GST control) | 1.23 fold enrichment (6-mer frequency, TF over GST control) | 1.3 fold enrichment (6-mer frequency, TF over GST control)
TCCATG | 1.1 fold enrichment (6-mer frequency, TF over GST control) | 1.17 fold enrichment (6-mer frequency, TF over GST control) | 1.1 fold enrichment (6-mer frequency, TF over GST control) | 1.1 fold enrichment (6-mer frequency, TF over GST control) | 1.03 fold enrichment (6-mer frequency, TF over GST control) | 1.11 fold enrichment (6-mer frequency, TF over GST control) | 1.19 fold enrichment (6-mer frequency, TF over GST control) | 1.2 fold enrichment (6-mer frequency, TF over GST control)
TATCTC | 1.3 fold enrichment (6-mer frequency, TF over GST control) | 1.3 fold enrichment (6-mer frequency, TF over GST control) | 1.27 fold enrichment (6-mer frequency, TF over GST control) | 1.22 fold enrichment (6-mer frequency, TF over GST control) | 1.21 fold enrichment (6-mer frequency, TF over GST control) | 1.23 fold enrichment (6-mer frequency, TF over GST control) | 1.13 fold enrichment (6-mer frequency, TF over GST control) | 1.21 fold enrichment (6-mer frequency, TF over GST control)
TACCCT | 1.28 fold enrichment (6-mer frequency, TF over GST control) | 1.18 fold enrichment (6-mer frequency, TF over GST control) | 1.29 fold enrichment (6-mer frequency, TF over GST control) | 1.29 fold enrichment (6-mer frequency, TF over GST control) | 1.27 fold enrichment (6-mer frequency, TF over GST control) | 1.26 fold enrichment (6-mer frequency, TF over GST control) | 1.25 fold enrichment (6-mer frequency, TF over GST control) | 1.16 fold enrichment (6-mer frequency, TF over GST control)
CTAGAT | 1.24 fold enrichment (6-mer frequency, TF over GST control) | 1.34 fold enrichment (6-mer frequency, TF over GST control) | 1.2 fold enrichment (6-mer frequency, TF over GST control) | 1.26 fold enrichment (6-mer frequency, TF over GST control) | 1.2 fold enrichment (6-mer frequency, TF over GST control) | 1.11 fold enrichment (6-mer frequency, TF over GST control) | 1.19 fold enrichment (6-mer frequency, TF over GST control) | 1.05 fold enrichment (6-mer frequency, TF over GST control)
CTAGTT | 1.34 fold enrichment (6-mer frequency, TF over GST control) | 1.23 fold enrichment (6-mer frequency, TF over GST control) | 1.38 fold enrichment (6-mer frequency, TF over GST control) | 1.29 fold enrichment (6-mer frequency, TF over GST control) | 1.28 fold enrichment (6-mer frequency, TF over GST control) | 1.22 fold enrichment (6-mer frequency, TF over GST control) | 1.19 fold enrichment (6-mer frequency, TF over GST control) | 1.3 fold enrichment (6-mer frequency, TF over GST control)
